# PubChem BioAssay AID1851 (National Center for Advancing Translational Sciences (NCATS), 2009)
# Values joined by “and” are separate entries in the source; they are usually repeats but may differ in a detail not shown here. Identical values can stand only once. Among all 16,000 compounds or so, about 4,000 (25%) were called active. Roughly 26% stayed inconclusive and do not appear here. The call rests on the fitted dose curve; in most records, active means well fitted curve in the direction sought with a large enough effect; inconclusive means small, poorly fitted or top-dose-only effect, or effect the other way; inactive means no such curve, though single readings can be large or run the other way. Not all results are given here. Some structures have more than one record in an assay (separate samples or runs), and their calls can disagree.
# Biological target: Cytochrome P450 2C9 (Homo sapiens) (UniProt P11712)
# Assay: Cytochrome panel assay with activity outcomes
# Details: recombinant CYP, pro-luciferin dealkylation, luminescence, p450-cyp2c9; series mostly up to 57.1 µM; activity, negative = inhibition: at the top concentration
# On the % scale 0 is the no-effect control and ±100 the full control effect.
# Chain of Cytochrome P450 2C9 (Homo sapiens) (P11712 whole entry, looked up): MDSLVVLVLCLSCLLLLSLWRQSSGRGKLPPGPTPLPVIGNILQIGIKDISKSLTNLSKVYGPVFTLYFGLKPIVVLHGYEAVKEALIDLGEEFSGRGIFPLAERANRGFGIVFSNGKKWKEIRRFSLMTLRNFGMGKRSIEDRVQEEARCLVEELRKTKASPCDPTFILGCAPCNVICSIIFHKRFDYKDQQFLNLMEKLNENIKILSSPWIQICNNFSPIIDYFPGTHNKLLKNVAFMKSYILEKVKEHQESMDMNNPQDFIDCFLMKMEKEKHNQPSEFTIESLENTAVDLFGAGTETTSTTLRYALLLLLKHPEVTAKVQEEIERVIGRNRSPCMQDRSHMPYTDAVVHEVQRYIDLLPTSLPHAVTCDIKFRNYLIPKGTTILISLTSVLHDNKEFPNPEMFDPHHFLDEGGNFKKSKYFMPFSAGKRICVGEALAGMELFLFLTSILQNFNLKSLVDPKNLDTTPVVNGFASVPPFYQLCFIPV
SMILES,AC50,"activity, negative = inhibition"
O=C(CN1CCCCC1)Nc1ccc(Br)cc1C(=O)c1ccccc1Cl,8.91 µM (active),
S=C(S)N1CCCC1,20 µM (active),
C[N+](C)(C)CCCCCC[N+](C)(C)C,,21.2% [at 25.6 µM] (inactive)
c1cc(C2N3CCCN2CC3)ccn1 (stereo not drawn),,9.12% [at 11.4 µM] (inactive)
c1ccc([C@H]2CNCc3ccccc32)cc1,,21.5% (inactive)
C=CCO[C@@H](Cn1ccnc1)c1ccc(Cl)cc1Cl,0.1 µM (active),
O=C(Oc1ccccc1)N1CCC2(CCCN(Cc3nccs3)C2)CC1,,-16.6% (inactive)
C[C@H]1CC[C@@]2(NC1)O[C@@H]1C[C@H]3[C@@H]4CC[C@@H]5C[C@@H](O)CC[C@@]5(C)[C@@H]4CC[C@]3(C)[C@@H]1[C@@H]2C,,-6.95% [at 25.6 µM] (inactive)
C[C@@]12CC[C@H]3[C@@H](CCC4=C(O)C(=O)CC[C@]43C)[C@H]1CCC2=O,,8.16% (inactive)
NC[C@H](O)c1cc(O)c(O)cc1F,,-14.1% (inactive)
NCCCNCCSP(=O)(O)O,,-9.99% (inactive)
N[C@H](Cn1ccc(=O)[nH]c1=O)C(=O)O,,-9.73% (inactive)
C[C@H](CCC(=O)O)[C@H]1CC[C@]2(C)[C@@H]3C(=O)C[C@H]4C(C)(C)[C@@H](O)CC[C@]4(C)[C@H]3C(=O)C[C@@]12C,,-0.996% [at 11.4 µM] (inactive)
Cc1sc2c(c1C)C(c1ccc(C(C)(C)C)cc1)=NCC(=O)N2CC(=O)Nc1nccs1,12.6 µM (active),
N=C(N)SCc1ccc(Cl)c2ccccc12 (tested in a mixture with another compound),3.98 µM (active),9.59% [at 11.4 µM] (inactive)
c1ccc2c(c1)-c1ccccc1C2N1CC2CCC(CC2)C1,,-14.3% [at 11.4 µM] (inactive)
O=C(O)/C=C(\CC(=O)O)C(=O)O,,-16.9% [at 11.4 µM] (inactive)
C[C@H](N)Cc1c[nH]c2ccc(O)cc12,,11.8% (inactive)
CCN=C=NCCCN(C)C,,-7.95% [at 11.4 µM] (inactive)
C[C@]1(O)CC[C@H]2[C@@H]3[C@@H](O)CC4=CC(=O)CC[C@@]4(C)[C@H]3CC[C@]21C,,14% [at 11.4 µM] (inactive)
CCCC[N+]1(C)[C@@H]2CC(OC(=O)[C@@H](CO)c3ccccc3)C[C@H]1[C@H]1O[C@H]12 (stereo partly drawn),,25.2% (inactive)
CC1(C)CCC2=C(O1)c1ccccc1C(=O)C2=O,31.6 µM (active),
CCCCN1C(=O)/C(=C\c2ccco2)C(=O)N(CCc2ccccc2)C1=O,7.94 µM (active),
CCC1C(=O)OCC1Cc1cncn1C (stereo not drawn),15.8 µM (active),

SMILES,AC50,"activity, negative = inhibition"
CN1CC[C@@]2(CCCN(C(=O)c3ccco3)C2)C1,,5.65% (inactive)
CC1(C)CCC(C)(C)c2c1ccc(O)c2Cc1c(O)ccc2c1C(C)(C)CCC2(C)C,,-17.2% [at 11.4 µM] (inactive)
N=C1c2ccccc2CN1NC(=O)c1ccc(Cl)cc1,,-1.51% (inactive)
CC12CN3CC(C)(CN(C1)C31CCSCC1)C2=O,,-7.66% (inactive)
C=CCN1C[C@@H](C)N([C@H](c2ccc(C(=O)N(CC)CC)cc2)c2cccc(OC)c2)C[C@H]1C,,-9.55% (inactive)
CNCCc1cnc[nH]1,,inactive
CSCC[C@@H](N)P(C)(=O)O,,21.1% [at 11.4 µM] (inactive)
C[C@H](N[C@@H](C)CCc1ccccc1)[C@H](O)c1ccc(O)cc1,,-17.1% (inactive)
Cc1cccc([C@H](C)c2cnc[nH]2)c1C,0.2 µM (active),
CCn1cc(C(=O)O)c(=O)c2cc3c(cc21)OCO3,,7.22% (inactive)
O=C(O)Cc1cnc[nH]1,,-5.96% (inactive)
C[C@@H](Cc1cccc(C(F)(F)F)c1)NCCCc1ccccc1,,-1.99% (inactive)
CCc1ccc(CCN2CCCCC2)nc1,,-14.9% [at 11.4 µM] (inactive)
CS(=O)c1ccc(-c2nc(-c3ccc(F)cc3)c(-c3ccncc3)[nH]2)cc1 (stereo not drawn),inactive and 2 µM (active),
CN(C)CCCNc1c2c(nc3ccc(Cl)cc13)CCCC2,,6.4% [at 11.4 µM] (inactive)
O=C(Nc1cccc(F)c1)N1CC2(CCNCC2)C1,,5.38% (inactive)
c1cncc(CNCCN2CCNCC2)c1,,-12% [at 11.4 µM] (inactive)
CC[N+](C)(C)c1cccc(O)c1,,6.93% (inactive)
CCCCc1nc2ccccc2c(=O)n1-c1ccccc1[N+](=O)[O-],11.2 µM (active),
O=C1c2cc([N+](=O)[O-])ccc2-c2ccc3c4ccc5c6c(ccc(c7ccc1c2c73)c64)C(=O)c1cc([N+](=O)[O-])ccc1-5,,-26.9% [at 11.4 µM] (inactive)
C[C@@]12CC[C@H](O)C[C@@H]1CC[C@H]1[C@@H]2C[C@@H](O)[C@]2(C)[C@@H](C3=CC(=O)OC3)CC[C@]12O,,4.33% [at 25.6 µM] (inactive)
COc1cc(N)c(Cl)cc1C(=O)N[C@@H]1CN2CCC1CC2,12.6 µM (active),
CN(C)CCC=C1c2ccccc2CCc2ccccc21,,5.35% [at 25.6 µM] (inactive)
